Results on 19 compounds are retold here after PubChem BioAssay.

As usually defined, the inhibition is the drop in the measured response relative to a control, in per cent. The viability is a read-out of living cells in per cent, often relative to untreated cells.

SMILES strings stand for the structures. Where “and” joins values, the source holds several entries; their conditions need not be identical. Equal values may be shown once. Calls of active or inactive are those of the source. Unless noted, how the calls were made is not given here. Where a SMILES comes first, the peptide text is derived from it. The star is where a group is joined. Cbz = O=C(OCc1ccccc1)*

Experiment [1] is described as follows: sensitizers of A549 cells to miR-34 induction, primary screen, imaging, A549 dox-inducible miR-34, nuclei and caspase counts (AID 1347080;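 active means compounds whose cell count with miR-34 switched on is under 0.7 times the count with it off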). The following applies: A549 miR-34 inducible, Hoechst nuclei count, 48 h.
The nature of experiment [2]: circadian clock period modulators, cell-based, LOPAC library, luminescence reporter (AID 2774).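 Further: values are relative to mean of DMSO wells on each plate.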 To be noted: circadian reporter cells, at 7 µM, actives lie on both sides.
In experiment [3] the test system is Hepatitis C virus NS3 helicase. Briefly: HCV NS3 helicase inhibitors, primary screen, biochemical, fluorescence polarization, LOPAC1280 library (AID 687035; in the data active means inhibition above about 37%). The following applies: Purified HCV NS3 helicase, Cy5-dT15 ssDNA binding fluorescence polarization; stronger effect = higher value; concentration not given here.
The nature of experiment [4]: Cy5 fluorescence quenching or enhancement artefacts, artefact control for HCV NS3 helicase inhibitor project, biochemical, LOPAC1280 (AID 687037). The following applies: Cy5-DNA-NS3h complex fluorescence interference counterscreen. (Counterscreens check selectivity or assay interference.)
A short description of experiment [5]: inhibitors of Cryptococcus chitosan production, flow cytometry, Cibacron Brilliant Red staining (AID 1347148).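 Further: compound exposure lasted three days at 37 degrees C.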 The following applies: Cryptococcus neoformans chitosan, stronger effect = lower value; at 10 µM unless noted. (In general: A flow cytometer gives signals particle by particle.)
Experiment [6] can be described thus: phospholipid biosynthesis inhibitors in animal cells, primary screen, cell-based, LOPAC library, screen 4 (AID 1347384). The following applies: phospholipid biosynthesis inhibition screen, at 10 µM.
A short description of experiment [7]: viability rescue of complex I mutant cybrids, primary screen, cell-based, galactose medium, ATP luminescence (AID 1645843;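 active means z-score of at least 1.8 in each of two replicates, scored against plate mean and spread of sample wells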;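 further: positive z means more ATP and so rescue of galactose-driven cybrid death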). The following applies: complex I mutant cybrid cells, 72 h, stronger effect = higher value.
Experiment [8] can be described thus: survival rescue of mitochondrial mutant cells in low glucose, primary screen, MELAS cybrids, Rieske KO mouse fibroblasts, CellTiter-Glo (AID 1508586;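 active means mean z-score across replicates of 1.96 or higher in either the MELAS or the Rieske mutant cell line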;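 further: z relative to plate mean and SD of compound and empty wells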). In general terms: In ATP-based viability assays light output follows the ATP content of the culture.
Experiment [9] in a line: hESC survival regulators, cell-based (AID 493140).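 Further: cells exposed to compounds for four days before counting.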 To be noted: human embryonic stem cell survival screen; stronger effect = higher value.
A short description of experiment [10]: liver-stage malaria parasite growth inhibition, primary screen, cell-based, HepG2, luciferase luminescence, HepG2 viability (AID 624349; in the data active means parasite load remaining mostly below about 12%, no sharp cut-off; inactive means mostly above about 10%;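 further: 100% = mean of DMSO negative control wells on the same plate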). To be noted: P. berghei liver stage in HepG2, luciferase luminescence, concentration not given here; parasite load remaining: stronger effect = lower value; viability: measured here: HepG2 viability without parasites.
Where [11] appears, read: stronger effect = lower value, cell number ratio, induced over uninduced.
The mark [12] stands for this setting: measured here: relative caspase fold change +Dox/-Dox.
Setting [13] is: measured here: total cells with miR-34 induction, stronger effect = lower value.
[14] abbreviates: measured here: total cells without miR-34 induction.
[15] abbreviates: MELAS cybrid survival, CellTiter-Glo 48 h, stronger effect = higher value.
Setting [16] is: Rieske KO mouse fibroblast survival, CellTiter-Glo 72 h.

On to `CCCCCCCCCCCCC/C=C/[C@H](O)[C@@H](CO)NC(=O)CCCCCCCCCCCCCCCCCCCCCCC`, for which the results for the fold change in experiment [1] (setting [11]) and in experiment [1] (setting [12]) were 0.979 (inactive) and 0.918, respectively. For the same compound, the cell count in experiment [1] (setting [13]) is 5890; in [1] (setting [14]), 6010.

In the case of `CC(C)[C@H](NC(=O)OCc1ccccc1)C(=O)N[C@H](C=O)Cc1ccccc1` (Cbz-Val-Phe-aldehyde), the period change in [2] is -0.095 h (inactive). In experiment [3], the inhibition was 1% (inactive). In addition, the fluorescence ratio (interference) in [4] was 1.1 (inactive). In addition, the fold change in [1] (setting [11]) was 1.08 (inactive) and 0.959 (inactive); in experiment [1] (setting [12]) it was 1.1 and 1.17. In addition, the cell count in experiment [1] (setting [13]) is 9200 and 4810; in [1] (setting [14]), 8520 and 5010. The fold fluorescence in experiment [5] is 5.31 [at 130.7 µM] (inactive). Besides, the result in [6] was inactive. Moreover, in experiment [7], the z-score is 0.52 (inactive).

For `CCCCCCC[C@H](O)/C=C/[C@@H]1[C@@H](C/C=C\CCCC(=O)O)[C@@H](O)C[C@H]1O`, the fold change is 0.945 (inactive) in experiment [1] (setting [11]) and 1.5 in experiment [1] (setting [12]). The figures for the cell count in [1] (setting [13]) and in experiment [1] (setting [14]) were 6150 and 6520, respectively.

For `O=C1NC(O)=NC1(c1ccccc1)c1ccccc1`, the period change in [2] was -0.095 h (inactive). The inhibition in experiment [3] was -2% (inactive). Moreover, in experiment [4], the fluorescence ratio (interference) was 1.1 (inactive). Further, the fold change in experiment [1] (setting [11]) is 0.966 (inactive) and 0.93 (inactive); in [1] (setting [12]), 1.46 and 0.866. Besides, the cell count was 9800 and 7860 in experiment [1] (setting [13]); 10100 and 8450 in experiment [1] (setting [14]). Moreover, in experiment [5], the fold fluorescence is 4.71 [at 198.2 µM] (inactive). In addition, the z-score in [8] (setting [15]) was -0.314 (inactive); in [8] (setting [16]), -0.0769; in [7], 0.26 (inactive).

In the case of `CS(=O)(=O)Nc1ccc([N+](=O)[O-])cc1OC1CCCCC1`, the fold change in [1] (setting [11]) is 0.816 (inactive) and 0.974 (inactive); in experiment [1] (setting [12]), 1.1 and 1.38. Also, the cell count in experiment [1] (setting [13]) was 4510 and 5650; in experiment [1] (setting [14]) it was 5530 and 5800. Also, the fold fluorescence in [5] is 5.81 [at 159.1 µM] (inactive).

Regarding `CCCCC/C=C\C/C=C\C/C=C\CCCCC(=O)O`, the survival in [9] was 76.5 (inactive). Moreover, the fold change in experiment [1] (setting [11]) was 0.948 (inactive) and 1.06 (inactive); in experiment [1] (setting [12]), 1.2 and 0.96. Further, the cell count in experiment [1] (setting [13]) was 5680 and 5970; in experiment [1] (setting [14]), 5990 and 5660. For the same compound, the fold fluorescence in experiment [5] is 4.86 (inactive).

For `CCCCC[C@H](O)/C=C/[C@@H]1[C@@H](C/C=C/CCCC(=O)O)[C@H](O)C[C@H]1O`, the fold change was 0.95 (inactive) in [1] (setting [11]) and 1.55 in [1] (setting [12]). Further, the cell count in [1] (setting [13]) stood at 5260; in [1] (setting [14]) it was 5540.

For `CCCCCC[C@@H]([C@@H](C)O)n1cnc2c(N)ncnc21`, the period change in experiment [2] is 0.15 h (inactive). In addition, the inhibition in experiment [3] was -4% (inactive). Moreover, the fluorescence ratio (interference) in [4] was 1 (inactive). In addition, the fold change in experiment [1] (setting [11]) was 0.934 (inactive) and 0.834 (inactive); in [1] (setting [12]), 0.993 and 0.703. The cell count in experiment [1] (setting [13]) was 8420 and 3190; in [1] (setting [14]), 9020 and 3820. The fold fluorescence in [5] was 5.1 [at 180.3 µM] (inactive). Also, in experiment [6], the compound was called inactive. The z-score in [7] is -0.69 (inactive).

As for `NCCNS(=O)(=O)c1cccc2c(Cl)cccc12`, the inhibition in experiment [3] is -2% (inactive). Further, in experiment [4], the fluorescence ratio (interference) was 1 (inactive). The fold change in experiment [1] (setting [11]) is 1.01 (inactive) and 0.93 (inactive); in experiment [1] (setting [12]), 0.86 and 1.13. Besides, the cell count in experiment [1] (setting [13]) is 9070 and 4030; in experiment [1] (setting [14]) it was 9000 and 4330. Besides, the fold fluorescence in experiment [5] is 10.8 [at 175.6 µM] (inactive). Also, the compound was called inactive in [6]. The z-score in experiment [7] is -0.845 (inactive).

Regarding `CCN(CC)CCCCCCCCOC(=O)c1cc(OC)c(OC)c(OC)c1`, the period change in experiment [2] was -0.085 h (inactive). Also, the inhibition in [3] was -4% (inactive). In addition, the fluorescence ratio (interference) in experiment [4] is 0.9 (inactive). Also, the fold change was 1.02 (inactive) and 0.949 (inactive) in [1] (setting [11]); 0.695 and 1.09 in experiment [1] (setting [12]). Further, the cell count was 8240 and 4880 in experiment [1] (setting [13]); 8090 and 5140 in experiment [1] (setting [14]). Besides, the fold fluorescence in experiment [5] is 8.07 [at 126.4 µM] (inactive). Moreover, in experiment [6], the compound was called inactive. In addition, the z-score in experiment [7] was -0.285 (inactive).

As to `CC(=O)O[C@@]12C[C@@H](C)[C@@]3(O)[C@@H](C=C(CO)C[C@]4(O)C(=O)C(C)=C[C@@H]34)[C@@H]1C2(C)C`, the fold change in [1] (setting [11]) is 0.95 (inactive); in experiment [1] (setting [12]) it was 1.47. Moreover, the cell count was determined as 5200 in experiment [1] (setting [13]) and 5470 in experiment [1] (setting [14]).

As for `O=C(O)CCCCCCCCCCCNC(=O)NC12CC3CC(CC(C3)C1)C2`, the fold change is 0.971 (inactive) in [1] (setting [11]) and 0.546 in [1] (setting [12]). Also, the values for the cell count in experiment [1] (setting [13]) and in [1] (setting [14]) were 5310 and 5470, respectively.

Consider `CC12C(=O)OC(=O)C1(C)C1CCC2O1` (stereo not given), for which the period change in experiment [2] was -0.375 h (inactive). The survival in experiment [9] was 0 (inactive). Besides, the inhibition in [3] was 0% (inactive). The fluorescence ratio (interference) in [4] was 1 (inactive). Moreover, the fold change in experiment [1] (setting [11]) was 1.31 (inactive) and 0.948 (inactive); in experiment [1] (setting [12]), 1.51 and 0.943. Moreover, the cell count in [1] (setting [13]) was 607 and 462; in [1] (setting [14]) it was 465 and 488. In experiment [5], the fold fluorescence is 5.03 [at 254.8 µM] (inactive). Also, in experiment [6], the result was inactive. In addition, the z-score in experiment [7] is -1.43 (inactive).

As to `NC(=S)NCCC[C@H](N)C(=O)O`, the fold change is 0.92 (inactive) and 1.03 (inactive) in experiment [1] (setting [11]); 1.34 and 0.799 in [1] (setting [12]). For the same compound, the cell count was 5590 and 6220 in [1] (setting [13]); 6080 and 6060 in [1] (setting [14]). Further, in experiment [5], the fold fluorescence is 2.92 [at 261.4 µM] (inactive).

On to `CC(C)(C)c1cc(/C=C(\C#N)C(N)=S)cc(C(C)(C)C)c1O`, for which the period change in experiment [2] was 0.535 h (inactive). In addition, the survival in experiment [9] was 106 (inactive). The inhibition in experiment [3] was 5% (inactive). The fluorescence ratio (interference) in experiment [4] is 1 (inactive). The fold change in [1] (setting [11]) is 1.09 (inactive) and 1.17 (inactive); in [1] (setting [12]) it was 1.31 and 0.937. Moreover, the cell count in experiment [1] (setting [13]) is 4070 and 1820; in experiment [1] (setting [14]) it was 3720 and 1560. Also, the fold fluorescence in [5] is 11.2 [at 158 µM] (inactive). For the same compound, in experiment [6], the call was active. Moreover, the z-score in [7] was -1.35 (inactive).

With `C#CCOc1ccccc1CCCCCC(=O)NS(C)(=O)=O`, the fold change was 0.952 (inactive) in experiment [1] (setting [11]) and 0.875 in experiment [1] (setting [12]). Also, the results for the cell count in experiment [1] (setting [13]) and in experiment [1] (setting [14]) were 5890 and 6190, respectively.

Take `CC(=O)OCOC(c1ccc2ccccc2c1)P(=O)(OCOC(C)=O)OCOC(C)=O` (stereo not given): the results for the fold change in [1] (setting [11]) and in experiment [1] (setting [12]) were 1.11 (inactive) and 0.941, respectively. Besides, the results for the cell count in experiment [1] (setting [13]) and in experiment [1] (setting [14]) were 3180 and 2860, respectively.

In the case of `CCCCC/C=C\C=C\CCCCCCCCC(=O)O`, the fold change in [1] (setting [11]) is 1.07 (inactive); in experiment [1] (setting [12]) it was 1.02. The results for the cell count in experiment [1] (setting [13]) and in experiment [1] (setting [14]) were 5840 and 5480, respectively.

For `COc1cc2ncc(-c3ccccc3)nc2cc1OC`, the survival in experiment [9] was 66.2 (inactive). In experiment [10], the parasite load remaining is 37% (inactive). Also, in experiment [10], the viability was 96.9%. Further, the fold change was 0.803 (inactive) and 0.84 (inactive) in experiment [1] (setting [11]); 1.43 and 0.498 in [1] (setting [12]). Further, the cell count in [1] (setting [13]) was 3060 and 6730; in experiment [1] (setting [14]) it was 3820 and 8010. The fold fluorescence in [5] is 6 [at 187.8 µM] (inactive). Further, the z-score is 0.0666 (inactive) in experiment [8] (setting [15]) and 1.44 in [8] (setting [16]).
